A selection: hits, their analogues and other compounds. The true share with any hit is near 31%.
CYP2C19 inh = blocks human cytochrome P450 2C19; CYP2C19 Supersomes, luciferin-H EGE luminescence, 30 min; inhibition, % at 5 µM; AID 778; P33261; 96,000 tested, 21% active;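 active = CYP2C19 inhibition above a set limit at 5 µM in the primary screen, cut at about 50% in these data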
Target sequence (P33261 whole entry, looked up): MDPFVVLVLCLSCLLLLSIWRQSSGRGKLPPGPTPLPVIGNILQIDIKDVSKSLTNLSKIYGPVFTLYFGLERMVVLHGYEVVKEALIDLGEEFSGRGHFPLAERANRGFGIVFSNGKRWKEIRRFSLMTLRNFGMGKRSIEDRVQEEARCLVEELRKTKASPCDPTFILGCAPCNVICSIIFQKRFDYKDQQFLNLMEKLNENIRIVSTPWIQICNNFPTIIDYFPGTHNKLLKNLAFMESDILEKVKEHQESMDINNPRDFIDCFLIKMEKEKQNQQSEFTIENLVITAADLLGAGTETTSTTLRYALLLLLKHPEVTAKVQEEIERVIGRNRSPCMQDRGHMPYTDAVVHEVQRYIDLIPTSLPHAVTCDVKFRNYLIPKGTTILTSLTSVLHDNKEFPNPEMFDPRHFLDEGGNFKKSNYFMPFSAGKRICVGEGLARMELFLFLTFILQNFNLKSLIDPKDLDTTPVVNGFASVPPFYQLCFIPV
CYP2C19 activ = cytochrome P450 2C19 (human) activation. P33261. recombinant CYP2C19, luciferin-H EGE luminescence; hits give high values; 0 = fully inhibited enzyme, 1 = untreated enzyme. activation factor at 5 µM. 96,000 tested, under 10 active;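 active = activation factor of at least 2 at 5 µM in the primary screen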
CYP2C9 inhib = inhibitors of human CYP2C9 | CYP2C9 Supersomes, luciferin-H conversion, luminescence | inhibition, % at 5 µM | 96,000 tested, 20% active | AID 777;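 active = blocking of liver enzyme CYP2C9 beyond about 50% at 5 µM, limit read from the data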
CYP2C9 activ = increases human cytochrome P450 2C9 activity | activation factor at 5 µM | 96,000 tested, 1.4% active | P11712 | recombinant CYP2C9, luciferin-H conversion, luminescence; hits give high values; factor 1 = untreated enzyme, 0 = blocked;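 active = activation factor of 2 or more for CYP2C9 at a 5 µM dose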
Of the large screens only hits and unclear results are named; the others gave an inactive call.

CCn1cc(C(=O)OCC(=O)Nc2cccc(S(=O)(=O)N3CCOCC3)c2)c(=O)c2ccc(C)nc21	CYP2C9 inhib 67.1
Nc1nc(-c2ccc(Cl)cc2Cl)cn1N	none
O=C(CCn1c(=O)oc2ccccc21)Nc1cccc(Cl)c1	CYP2C19 inh 55, CYP2C9 activ 2
O=C(c1ccco1)N1CCN(C(=O)C2CCCc3c2[nH]c2ccc(Cl)cc32)CC1 (stereo unspecified)	none
CN1CCc2c(c3ccccc3n2C)C1	none
O=C(c1ccc2nc(N3CCOCC3)sc2c1)N1CCC(Cc2ccccc2)CC1	CYP2C19 inh 80
O=C(Nc1cccnc1Cl)C1c2ccccc2Oc2ccccc21	CYP2C19 inh 70
COc1ccc(C2C(C(=O)Nc3cccnc3)=C(C)Nc3nc(-c4ccco4)nn32)cc1 (stereo unspecified)	none
Cc1cccc(C)c1NC(=O)C1C2C=CC(C2)C1C(=O)NCc1ccccn1 (stereo unspecified)	none
O=C(CC1CCCC1)NCCc1cn2ccccc2n1	CYP2C19 inh 67.7
O=C(CCCCCNS(=O)(=O)c1ccc(Br)cc1)NCCN1CCOCC1	none
COc1ccc2cc3cc(C(=O)Nc4ccc5c(c4)OCCO5)oc3nc2c1	none
CCOc1cc(C(=O)Nc2ccccc2N2CCN(S(C)(=O)=O)CC2)cc(OCC)c1OCC	none
CN(C)S(=O)(=O)c1ccc2c(c1)c(=O)c(C(=O)NCCCN1CCCCCC1)cn2C	none
CCCCNc1cc(=O)n(C)c(=O)[nH]1	none
Cc1csc2nc(CNS(=O)(=O)N(C)C)cn12	none
COc1cc2cc(CN(C(=O)Nc3ccccc3)C3CCCC3)c(=O)[nH]c2cc1OC	CYP2C9 inhib 55
O=C(NCc1cccnc1)Nc1cccc(NC(=O)NCc2cccnc2)c1	none
O=C(CN(Cc1ccccc1Cl)C(=O)c1ccc(CN2CCOCC2)o1)NCc1ccccc1	none
Cc1ccc(C)c(N2CCN(C(=O)C3CCCN(S(=O)(=O)c4c(C)noc4C)C3)CC2)c1 (stereo unspecified)	CYP2C19 inh 73.7, CYP2C9 inhib 92.6
CCCCCOC(=O)c1c(N)n(CCOC)c2nc3ccccc3nc12	none
CC(OC(=O)CCCN1C(=O)c2ccccc2C1=O)C(=O)Nc1ncc(Cl)cc1Cl (stereo unspecified)	none
O=c1c2c(nc3n1CCCCC3)-c1ccccc1CC21CCCC1	none
CCOC(=O)N1CCN(Cc2ccccc2Cl)CC1	none
COC(=O)CSc1nc(SCc2ccccc2Cl)nc2c1CCCC2	CYP2C9 inhib 69.2
O=C(CSCc1cccc(Cl)c1)N/N=C/c1ccc(OCC(=O)N2CCCCC2)cc1	CYP2C19 inh 59, CYP2C9 inhib 57
CCCCn1c2c(c(=O)n(C)c1=O)C(CC(=O)OCC(=O)Nc1cccc(C(F)(F)F)c1)C(=O)N2 (stereo unspecified)	CYP2C9 inhib 86.4
Cc1ccc(C(=O)NNC(=O)CSc2nnc(-c3ccncc3)n2C)cc1	none
Cc1cc(NC(=O)c2c(F)cccc2F)n(-c2nc3ccccc3[nH]2)n1	CYP2C9 inhib 51.5
O=C1CCCc2ccccc2N1Cc1ccccc1Cl	CYP2C19 inh 87.8
O=C(COc1cc(Cl)c(Cl)cc1Cl)Nn1cnnc1	CYP2C19 inh 96, CYP2C9 inhib 82
CCC(=O)Nc1ccc(C(=O)N/N=C/c2cccnc2)cc1	none
CCNc1ccc(C(=O)OCC)cc1NC(=O)c1cccc(N(C)C)c1	CYP2C9 inhib 50
Cc1ccc(Cn2nnc3c(=O)n(CC(=O)c4ccccc4)cnc32)cc1	CYP2C9 inhib 60.3
COc1cc(CNCCSc2nnnn2C)cc(Br)c1OCc1ccccc1F	CYP2C19 inh 68.5
CCOC(=O)C1=C(CSc2n[nH]c(N)n2)NC(=O)NC1C (stereo unspecified)	none
CCOc1ccc(N2CC(C(=O)NCCCN3CCOCC3)CC2=O)cc1 (stereo unspecified)	none
CN(C)c1cccc(C(=O)OCC(=O)NCC2CCCO2)c1 (stereo unspecified)	CYP2C19 inh 67, CYP2C9 activ 2.6
Cc1cnc(C(=O)OCC(=O)NC(=O)NC(C)C)cn1	none
COc1cc(-c2nnc(SCc3cccnc3)n2C)cc(OC)c1O	none
O=C(CSCc1cccc(Br)c1)N1CCOCC1	CYP2C19 inh 71
O=C(CN1C(=O)CCSc2ccccc21)Nc1ccc2c(c1)OCCO2	none
CCOC(=O)c1[nH]c2ccc(OC)cc2c1NC(=O)c1cccc(OC)c1	CYP2C19 inh 52
Cc1ccc(Cn2nnc3c(=O)[nH]c(C4CCCN(S(=O)(=O)c5ccccc5)C4)nc32)cc1 (stereo unspecified)	none
CC(=O)SCCC(=O)N1C(C)CCCC1C(=O)O (stereo unspecified)	none
CCn1c(CSCc2ccc(C)cc2)nnc1SCC(=O)NCc1ccccc1	CYP2C9 inhib 54.2
O=C(O)c1nn(-c2ccccc2)ccc1=O	none
Cn1cc(SCC(=O)Nc2ccc3c(c2)OCO3)c2ccccc21	CYP2C19 inh 100, CYP2C9 inhib 65
Cc1c(C(=O)N2CCCCCC2)nnn1-c1nonc1N	none
CCOC(OCC)P(=O)(c1ccccc1)c1ccccc1	none
CCCCc1nc2n[nH]c(N)c2c2c1CCCC2	none
CCN(CC)Cc1cc(CC(C(N)=O)C(N)=O)ccc1OC	none
CCOC(=O)c1ccc(NC(=O)c2cccc(S(=O)(=O)N3CCOCC3)c2)cc1	none
CNC(=O)NC(=O)CSc1nc2ccccc2n1CCOC	none
O=C(NC1CCCCC1)C(c1cccs1)N(Cc1cccs1)C(=O)c1ccco1 (stereo unspecified)	CYP2C19 inh 55.2, CYP2C9 inhib 53.1
CCOC(=O)NC(Nc1ccc(S(N)(=O)=O)cc1)(C(=O)OCC)C(F)(F)F (stereo unspecified)	none
Nn1cc(-c2ccccc2)nc1SCC(=O)NCCN1C(=O)CSC1=O	CYP2C19 inh 60
COC(=O)c1ccc(C2c3c(oc4ccc(F)cc4c3=O)C(=O)N2CCO)cc1 (stereo unspecified)	none
O=C(NCCN1CCc2ccccc2C1)Nc1ccc(F)cc1	none
CCCCC(=O)NC(Nc1cc(C)ccn1)(C(=O)OCC)C(F)(F)F (stereo unspecified)	CYP2C19 inh 71.8
c1cncc(-c2nc(N3CCOCC3)c3ccccc3n2)c1	CYP2C9 inhib 66.0
COc1ccc(C(=O)n2c(-c3ccco3)nc3ccccc32)cc1	CYP2C19 inh 54, CYP2C9 inhib 61
O=C(NC1CC1)C1=COCCO1	none
CC1(C)CC(=O)CC(C)(C)N1OC(=O)c1ccco1	none
O=C(O)C1CCCN1C(=O)Nc1ccccc1 (stereo unspecified)	none
CCOC(=O)N1CCN(C(=O)CN(C2CCCCC2)S(=O)(=O)c2ccc(F)cc2)CC1	none
COc1ccc(OC)c(S(=O)(=O)N(C)CC(=O)N2CCN(c3ccccc3F)CC2)c1	CYP2C19 inh 75.7, CYP2C9 inhib 68.3
COc1cccc(-n2c(C)c(C(C)=O)c(C(C)=O)c2C)c1	CYP2C19 inh 77, CYP2C9 inhib 78
COc1ccc(Nc2oc(-c3ccc(Cl)cc3)nc2C#N)cc1	none
Cc1cc(Nc2ccc(N3CCC(C)CC3)cc2)n2ncnc2n1	none
CCCCNC(=O)CCCCCNS(=O)(=O)c1ccc(OC)cc1	none
c1ccc(CCNc2nnnn2-c2ccccc2)cc1	CYP2C19 inh 58.2
